In PubChem BioAssay:
Where “and” joins values, the source holds several entries; their conditions need not be identical. Equal entries are not always repeated. Where a structure was tested more than once in an assay, its records may differ in their call. Calls of active or inactive are those of the source. Unless noted, no rule for the calls is given here.

Tests used:
[1] = system: Wnt5a (protein binding on small-molecule microarray); assay: Wnt5a binders on small-molecule microarray, primary screen, biophysical, 635/667 nm fluorescence (AID 1142); details: 635 nm fluorescence, higher = more signal;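 also: fluorescence read at 667 nm with signal to noise per printed feature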
[2] = cell viability in Huh7 cells, primary screen, cytotoxicity control for HCV replication inhibitor project, CellTiter-Glo luminescence, basal, 48 h (AID 1143); details: Huh7 HCV replicon, higher = more signal, called active from +8 up or from −8 down;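 also: Huh7 hepatoma cells carrying a hepatitis C replication reporter with no stimulus; test concentration not given here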
[3] = P. aeruginosa biofilm formation inhibitors, primary screen, PAO1 strain, BacTiter-Glo luminescence, LB-PBS (AID 1144); details: 12 h, higher = more signal
[4] = CREB reporter modulators without forskolin, primary screen, cell-based, PC12, CRE-LacZ reporter, unstimulated (AID 1145); details: no forskolin, luminescence, 4.5 h, higher = more signal, called active from +8 up or from −8 down
[5] = CREB reporter modulators under forskolin, primary screen, cell-based, PC12, CRE-LacZ reporter, forskolin-stimulated (AID 1146); details: luminescence, 4.5 h, higher = more signal, called active from +8 up or from −8 down;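 also: PC12 cells with 6xCRE LacZ reporter stimulated by forskolin 10 µM; beta-galactosidase reporter signal reflecting CREB driven transcription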
[6] = molecular target: Streptavidin (Streptomyces avidinii) (UniProt P22629); assay: streptavidin binders on small-molecule microarray, primary screen, artefact control for SMM compound annotation, biophysical, 635/667 nm fluorescence (AID 1147); details: streptavidin binding, higher = more signal;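 also: signal reflects streptavidin binding to arrayed compounds as a control protein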
Streptavidin (Streptomyces avidinii), sequence (P22629 whole entry, looked up): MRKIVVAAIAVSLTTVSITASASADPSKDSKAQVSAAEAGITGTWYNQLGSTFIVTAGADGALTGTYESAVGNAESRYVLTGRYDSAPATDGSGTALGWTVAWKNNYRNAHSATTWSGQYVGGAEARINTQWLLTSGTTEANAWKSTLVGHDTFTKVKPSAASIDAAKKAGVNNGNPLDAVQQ

[7] = small-molecule binders of probe aInhba, primary screen, biochemical, small-molecule microarray, 635/667 nm fluorescence (AID 1148); details: higher = more signal;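 also: score merges 667nm spot fluorescence with signal-to-noise for antibody binding to printed compounds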
Torsin-1A (Homo sapiens) [8] = molecular target: Torsin-1A (Homo sapiens) (UniProt O14656); assay: torsin A binders from cell lysate, primary screen, small-molecule microarray, wild-type, 635/667 nm (AID 1149); details: COS7 hTOR1A-WT lysate, 635 nm fluorescence, higher = more signal
Torsin-1A (Homo sapiens), sequence (O14656 whole entry, looked up): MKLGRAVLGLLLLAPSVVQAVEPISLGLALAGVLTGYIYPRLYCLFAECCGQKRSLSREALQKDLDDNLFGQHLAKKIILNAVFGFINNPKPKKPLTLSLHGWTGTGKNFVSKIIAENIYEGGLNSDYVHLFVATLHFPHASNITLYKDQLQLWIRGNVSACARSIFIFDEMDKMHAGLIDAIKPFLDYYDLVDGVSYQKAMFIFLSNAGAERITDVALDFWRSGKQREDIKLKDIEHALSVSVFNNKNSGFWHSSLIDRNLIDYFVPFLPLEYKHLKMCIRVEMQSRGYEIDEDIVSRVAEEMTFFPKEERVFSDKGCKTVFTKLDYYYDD

Torsin-1A (Homo sapiens) [9] = molecular target: Torsin-1A (Homo sapiens) (UniProt O14656); assay: small-molecule binders of mutant TOR1A in lysate, primary screen, cell lysate, small-molecule microarray, COS7 lysate, 635/667 nm fluorescence (AID 1150); details: COS7 hTOR1A mutant lysate, 635 nm fluorescence, higher = more signal;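 also: score pools 667 nm emission and signal to noise measuring lysate protein binding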
[10] = system: Sonic hedgehog protein (Shh); assay: small-molecule binders of Shh protein, primary screen, biochemical, small-molecule microarray, 635/667 nm fluorescence (AID 1151); details: small-molecule microarray binding, 635 nm fluorescence; higher = more signal;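 also: Shh protein binding to compounds spotted on small-molecule microarray slides; score combines spot fluorescence intensity with signal-to-noise across triplicate slides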
[11] = E. coli DRC41 culture turbidity changes, primary screen, E. coli filamentation inducer project, strain DRC41, OD650, 48 h (AID 1152);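 also: E. coli MC1000 strain DRC41 lacking acrAB efflux pump and sulA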; details: E. coli DRC41 (acrAB sulA), higher = more signal, called active from +8 up or from −8 down
[12] = small-molecule binders of probe aLefty1, primary screen, biochemical, small-molecule microarray, 635/667 nm fluorescence (AID 1153); details: higher = more signal;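 also: score merges spot fluorescence with signal-to-noise ratio from the scanned slide images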
[13] = PSAC antagonists in infected red cells, primary screen, cell-based, P. falciparum Indochina, OD700, 1 h (AID 1154); details: P. falciparum Indochina infected RBC osmotic lysis, higher = more signal, called active from +8 up or from −8 down
[14] = PSAC antagonists in infected red cells, primary screen, cell-based, P. falciparum Indochina, OD700, 2 h (AID 1155);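 also: lysis reports solute entry through the parasite surface anion channel PSAC; channel blockers reduce lysis of infected cells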; details: P. falciparum Indochina infected erythrocytes, osmotic lysis OD700; higher = more signal, called active from +8 up or from −8 down
[15] = osmotic lysis modulators in infected erythrocytes, primary screen, PSAC antagonist project, cell-based, P. falciparum Indochina, OD700, 3 h (AID 1156); details: higher = more signal, called active from +8 up or from −8 down
[16] = PSAC antagonists in infected red cells, primary screen, cell-based, P. falciparum Indochina, OD700, 18 h (AID 1157); details: P. falciparum Indochina infected erythrocytes, osmotic lysis OD700, 18 h; higher = more signal, called active from +8 up or from −8 down
[17] = modulators of S6 phosphorylation in cells, primary screen, cell-based, A549, cytoblot, luminescence, serum-stimulated (AID 1158); details: A549 phospho-S6 cytoblot, 5 h, higher = more signal;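 also: serum-stimulated A549 lung adenocarcinoma cells; signal is phosphorylated S6 detected by cytoblot immunostaining with HRP secondary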
[18] = molecular target: NADPH oxidase 2 (Homo sapiens) (UniProt P04839); assay: NOX2-dependent H2O2 signal modulators, primary screen, NOX inhibitor project, cell-based, HEK293-NOX2, PMA-stimulated, Amplex Red fluorescence (AID 1159); details: 45 min, higher = more signal, called active from +8 up or from −8 down; also: test concentration not given here
NADPH oxidase 2 (Homo sapiens), sequence (P04839 whole entry, looked up): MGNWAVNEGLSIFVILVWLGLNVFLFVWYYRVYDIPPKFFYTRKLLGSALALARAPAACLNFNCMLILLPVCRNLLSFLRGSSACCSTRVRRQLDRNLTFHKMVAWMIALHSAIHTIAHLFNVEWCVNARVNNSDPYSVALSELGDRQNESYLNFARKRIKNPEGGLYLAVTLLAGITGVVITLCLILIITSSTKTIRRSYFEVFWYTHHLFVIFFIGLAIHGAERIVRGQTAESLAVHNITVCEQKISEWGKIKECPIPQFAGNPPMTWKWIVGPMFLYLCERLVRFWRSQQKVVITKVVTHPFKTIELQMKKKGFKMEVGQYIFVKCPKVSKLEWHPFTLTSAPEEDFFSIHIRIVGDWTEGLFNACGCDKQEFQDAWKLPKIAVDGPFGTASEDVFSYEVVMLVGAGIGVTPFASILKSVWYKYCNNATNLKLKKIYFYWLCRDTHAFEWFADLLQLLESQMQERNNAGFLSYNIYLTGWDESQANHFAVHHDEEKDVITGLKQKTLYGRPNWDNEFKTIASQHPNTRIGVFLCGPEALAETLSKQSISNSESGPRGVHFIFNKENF

[19] = molecular target: NADPH oxidase 4 (Homo sapiens) (UniProt Q9NPH5); assay: NOX4-dependent H2O2 signal modulators, primary screen, NOX inhibitor project, cell-based, HEK293-NOX4, tetracycline-induced, Amplex Red fluorescence (AID 1160); details: 45 min, higher = more signal, called active from +8 up or from −8 down
NADPH oxidase 4 (Homo sapiens), sequence (Q9NPH5 whole entry, looked up): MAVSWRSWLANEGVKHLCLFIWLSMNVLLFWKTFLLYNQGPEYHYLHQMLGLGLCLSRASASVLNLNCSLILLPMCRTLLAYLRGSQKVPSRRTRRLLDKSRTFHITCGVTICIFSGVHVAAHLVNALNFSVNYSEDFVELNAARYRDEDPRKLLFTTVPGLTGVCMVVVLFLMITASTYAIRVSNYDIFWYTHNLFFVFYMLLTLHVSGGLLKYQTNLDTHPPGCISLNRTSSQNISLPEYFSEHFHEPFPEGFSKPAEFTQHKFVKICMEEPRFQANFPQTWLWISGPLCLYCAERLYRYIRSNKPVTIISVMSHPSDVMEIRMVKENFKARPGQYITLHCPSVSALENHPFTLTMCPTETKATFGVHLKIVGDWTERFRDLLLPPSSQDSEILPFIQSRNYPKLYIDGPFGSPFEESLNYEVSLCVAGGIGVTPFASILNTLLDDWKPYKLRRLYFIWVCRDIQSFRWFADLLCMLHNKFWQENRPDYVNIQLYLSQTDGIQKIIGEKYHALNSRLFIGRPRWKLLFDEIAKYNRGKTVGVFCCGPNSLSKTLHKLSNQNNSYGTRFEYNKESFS

[20] = molecular target: NADPH oxidase 5 (Homo sapiens) (UniProt Q96PH1); assay: NOX5-dependent H2O2 signal modulators, primary screen, NOX inhibitor project, cell-based, HEK293-NOX5, Amplex Red fluorescence (AID 1161); details: HEK293-NOX5, ionomycin, 45 min, higher = more signal
NADPH oxidase 5 (Homo sapiens), sequence (Q96PH1 whole entry, looked up): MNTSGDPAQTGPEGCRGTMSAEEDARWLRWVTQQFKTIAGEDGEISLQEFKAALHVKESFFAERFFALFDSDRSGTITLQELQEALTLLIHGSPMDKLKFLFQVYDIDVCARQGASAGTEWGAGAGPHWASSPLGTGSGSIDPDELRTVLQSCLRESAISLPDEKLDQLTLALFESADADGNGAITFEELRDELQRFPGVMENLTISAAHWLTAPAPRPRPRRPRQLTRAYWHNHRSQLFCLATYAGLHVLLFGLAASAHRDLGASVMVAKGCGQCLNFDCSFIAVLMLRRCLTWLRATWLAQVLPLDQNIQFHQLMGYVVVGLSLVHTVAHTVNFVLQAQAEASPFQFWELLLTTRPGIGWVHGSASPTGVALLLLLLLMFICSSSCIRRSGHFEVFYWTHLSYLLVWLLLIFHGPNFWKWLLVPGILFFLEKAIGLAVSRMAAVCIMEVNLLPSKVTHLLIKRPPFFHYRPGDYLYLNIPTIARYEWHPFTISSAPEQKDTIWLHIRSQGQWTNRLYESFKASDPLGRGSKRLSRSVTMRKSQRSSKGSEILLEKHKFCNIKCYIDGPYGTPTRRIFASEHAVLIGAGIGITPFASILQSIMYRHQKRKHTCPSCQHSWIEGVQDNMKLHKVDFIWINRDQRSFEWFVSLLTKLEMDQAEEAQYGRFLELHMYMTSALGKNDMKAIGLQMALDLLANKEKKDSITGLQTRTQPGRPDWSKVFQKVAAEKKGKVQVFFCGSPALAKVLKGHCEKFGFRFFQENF

Row | SMILES | composite z-score [1] | z-score [2] | z-score [3] | z-score [4] | z-score [5] | composite z-score [6] | composite z-score [7] | composite z-score (Torsin-1A (Homo sapiens) [8]) | composite z-score (Torsin-1A (Homo sapiens) [9]) | composite z-score [10] | z-score [11] | composite z-score [12] | z-score [13] | z-score [14] | z-score [15] | z-score [16] | z-score [17] | z-score [18] | z-score [19] | z-score [20]
1 | C=CCN(CCCC)C(=O)C1N(c2ccc(CCO)cc2)C(=O)C2C(C(=O)O)C3C=CC21O3 (stereo not given) | -0.612 and -0.135 | -0.544 (inactive) and -0.336 (inactive) | -0.353 (inactive) and -1.38 (inactive) | -0.224 (inactive) and 0.0524 (inactive) | -0.153 (inactive) and 0.323 (inactive) | -1.29 and -2.12 | -0.389 and -0.409 | -2.4 and -3.13 | -1.86 and -3.82 | -1.43 and -2.14 | 0.516 (inactive) and 1.32 (inactive) | -0.103 and 0.778 | -0.245 (inactive) and 0.903 (inactive) | -0.186 (inactive) and -0.13 (inactive) | -0.874 (inactive) and -0.244 (inactive) | 0.113 (inactive) and -0.183 (inactive) | 0.799 and -0.202 | -0.212 (inactive) and 1.49 (inactive) | 0.0383 (inactive) and -1.09 (inactive) | -0.437 and 0.534
2 | COC(=O)[C@@]1(Cc2ccc(F)cc2)[C@H]2c3cc(C(=O)N4CCCC4)n(Cc4c(CO)[nH]cc(C)c4=O)c3C[C@H]2CN1C(=O)c1ccccc1 | 2.18 and 0.117 | -1.28 (inactive) and -0.88 (inactive) | -0.0556 (inactive) and 0.0252 (inactive) | 0.762 (inactive) and 0.962 (inactive) | 3.71 (inactive) and 3.05 (inactive) | 0.418 and -0.248 | 1.24 and 0.131 | 0.113 and -0.501 | 0.797 and 0.232 | -0.552 and -0.661 | -1.7 (inactive) and -1.76 (inactive) | 1.63 and 0.0811 | 1.02 (inactive) and 1.15 (inactive) | 0.148 (inactive) and 0.543 (inactive) | 0.63 (inactive) and 0.306 (inactive) | 0.398 (inactive) and 0.57 (inactive) | -0.52 and -0.213 | 0.636 (inactive) and 0.617 (inactive) | -1.58 (inactive) and -0.346 (inactive) | -2.05 and -0.222
3 | C[N+](C)(C)CCCCNC(=O)[C@H]1C[C@H]2C(=O)N[C@@H](CCCC[N+](C)(C)C)C(=O)N2[C@H]1c1cccc(OCCO)c1 | 0.949 and 0.646 | -0.0036 (inactive) and -0.177 (inactive) | -0.281 (inactive) and 0.741 (inactive) | -0.667 (inactive) and -0.268 (inactive) | -0.393 (inactive) and -0.441 (inactive) | -0.853 and -0.0338 | -0.025 and 0.0631 | -1.08 and 1.03 | -0.879 and 2.09 | 2.21 and 2.31 | -0.398 (inactive) and -0.737 (inactive) | 0.266 and -0.483 | 1.37 (inactive) and 2.16 (inactive) | 0.244 (inactive) and 0.944 (inactive) | -0.706 (inactive) and 0.0108 (inactive) | 0.155 (inactive) and 0.23 (inactive) | 0.2 and -0.314 | -0.187 (inactive) and -1.8 (inactive) | -0.217 (inactive) and -0.934 (inactive) | 0.0197 and 0.0552
4 | COC(=O)[C@@]1(Cc2ccccc2)[C@H]2c3cc(C(=O)N(C)C)n(Cc4ccc(C)c(F)c4F)c3C[C@H]2CN1C(=O)c1ccccc1 | 0.0409 and 1.51 | -4.98 (inactive) and -3.53 (inactive) | -0.796 (inactive) and 0.655 (inactive) | 31.5 (active) and 0.972 (inactive) | 202 (active) and 0.38 (inactive) | 0.367 and 1.93 | 0.122 and 0.787 | 0.399 and 0.7 | 0.272 and 0.365 | -0.678 and -0.165 | -1.18 (inactive) and -1.91 (inactive) | 0.476 and 0.712 | 2.54 (inactive) and 4.12 (inactive) | -0.6 (inactive) and 1.2 (inactive) | 0.425 (inactive) and 0.306 (inactive) | -1.34 (inactive) and 1.21 (inactive) | 1.16 and 0.782 | -3.14 (inactive) and 0.452 (inactive) | -4.83 (inactive) and -1.66 (inactive) | -5.5 and -1.88
5 | CCN1C(=O)[C@H]2[C@H]3[C@H](O)[C@H](O)CC(=NNC(=O)OCc4ccc(OC)cc4)[C@H]3CC[C@H]2C1=O | 0.153 | -0.0769 (inactive) | 0.619 (inactive) | 0.344 (inactive) | -0.287 (inactive) | 0.398 | 0.124 | 0.275 | -0.023 | -0.121 | 0.386 (inactive) | 0.792 | 3.18 (inactive) | -0.464 (inactive) | 0.175 (inactive) | 0.232 (inactive) | 0.479 | -0.447 (inactive) | 0.0987 (inactive) | 0.0869
6 | C[N+](C)(C)CCCCCCNC(=O)[C@@H]1C[C@@H]2C(=O)N[C@@H](CCCC[N+](C)(C)C)C(=O)N2[C@@H]1c1ccc(O)cc1 | 0.107 and -0.0086 | 0.0047 (inactive) and 0.0071 (inactive) | -0.424 (inactive) and -0.439 (inactive) | -0.532 (inactive) and -1.08 (inactive) | -1.2 (inactive) and 0.128 (inactive) | -0.392 and -0.129 | -0.128 and -0.0375 | 0.854 and -0.609 | 0.0983 and -0.498 | 1.61 and 2.12 | 0.877 (inactive) and 0.123 (inactive) | -0.0011 and -0.149 | 0.973 (inactive) and 1.9 (inactive) | 0.106 (inactive) and 0.554 (inactive) | -0.0454 (inactive) and 0.0605 (inactive) | -0.115 (inactive) and 0.375 (inactive) | -0.336 and -0.254 | -0.441 (inactive) and -0.988 (inactive) | 0.105 (inactive) and -0.431 (inactive) | 0.58 and -0.839
